Experimental data published in PubChem BioAssay (NCATS).
Unmarked numbers belong to inactive results. Records with an inconclusive call do not appear. Where a call stands in place of a potency, no number is given. Activity calls are given as the source filed them. Unless noted, the call rests on the fitted dose curve; in most records, active means well fitted curve in the direction sought with a large enough effect; inconclusive means small, poorly fitted or top-dose-only effect, or another doubt; inactive means no such curve, though single readings can be large; an effect the other way counts as inactive or inconclusive.

How the values were obtained:
[1] = target: Cytochrome P450 1A2 (Homo sapiens) (UniProt P05177); assay: p450-cyp1a2 (AID 410; calls by dose curve; further: potency means the concentration at half of the fitted maximal effect)
Method in brief: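 Human CYP1A2 (20nM) demethylated Luciferin-ME at its Km (100uM) in 100mM KPO4. After 10 min compound preincubation, NADPH regeneration ran the reaction 60 min at room temperature. Luciferin was read by luminescence, normalized to 57 uM furafylline.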

[2] = target: Glucocorticoid receptor (Homo sapiens) (UniProt P04150); assay: GR-GFP Redistribution (AID 450;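 active means compounds whose dose series gives a full or clear partial fitted curve of increased nuclear translocation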; further: potency means the concentration at half of the fitted maximal effect)
[3] = target: Glucocorticoid receptor (Homo sapiens) (UniProt P04150); assay: GR-EFC Redistribution (AID 451; calls by dose curve; further: potency means the concentration at half of the fitted maximal effect); settings: CHO-K1 GR-EFC translocation, beta-gal luminescence, 2 h
Method in brief: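 CHO-K1 cells expressing nuclear EA and GR-ED fragments of b-gal; compounds titrated up to 46 uM final, 2 h at 37 C. GR nuclear translocation read as complemented b-gal luminescence after 1 h RT detection.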

[4] = target: Mitogen-activated protein kinase 10 (Mus musculus) (UniProt Q61831); assay: JNK3 AlphaScreen Assay (AID 530; active means well fitted curve in either direction with a large enough effect, not every such curve was filed as active;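 further: kinase came from lysate of stimulated human HepG2 cells; signal reports phosphorylation of biotinylated GST-cJun 1-79 at Ser73 with 10 µM ATP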)
Method in brief: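 qHTS format: compounds tested as titrations against IL-1beta/TNF-alpha-activated HepG2 lysate JNK3 with biotin-GST-cJun substrate and 10 uM ATP at room temperature. Loss of anti-phospho-cJun AlphaScreen signal indicates inhibition.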

[5] = target: ATP-dependent 6-phosphofructokinase (Trypanosoma brucei brucei) (UniProt O15648); assay: qHTS Assay to Find Inhibitors of T. brucei phosphofructokinase: hit validation (AID 492961)
Method in brief: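 Luminescence from ADP-Glo reports ADP generated as T. brucei PFK (1.25 nM) phosphorylates 0.5 mM fructose-6-phosphate using 0.1 mM ATP. Reactions ran 45 min at room temperature, pH 8.0.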

[6] = target: DNA dC->dU-editing enzyme APOBEC-3G (Homo sapiens) (UniProt Q9HC16); assay: qHTS for inhibitors of Vif-A3G interactions: Validation (AID 588379)
Method in brief: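 HeLa cells stably expressing Vif and A3G-eYFP, 700 cells/well, incubated overnight at 37 deg C, then exposed to compound overnight at 37 deg C. Inhibition of Vif-mediated degradation read as increased yellow fluorescence (Ex 488/Em 500-530) by laser-scanning cytometry.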

[7] = target: Luciferin 4-monooxygenase (Photinus pyralis) (UniProt P08659); assay: Biochemical firefly luciferase enzyme assay for NPC (AID 624030);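 further: purified P. pyralis luciferase at 10 nM with luciferin and ATP substrate; nearly all actives have a fitted effect of over 70% in size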
Method in brief: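 Purified P. pyralis luciferase at 10 nM in 50 mM Tris Acetate (final), luminescence read within 5 minutes of enzyme addition to compounds. Activity normalised to PTC124 versus DMSO; concentration-response curves classed by r2, magnitude and activity.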

[8] = S16 Schwann cell PMP22 intronic element firefly luciferase assay (AID 624032); further: nearly all actives have a fitted effect of over 30% in size
Method in brief: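 Rat S16 Schwann cells stably carrying firefly luciferase driven by a PMP22 intronic element, in 10% FBS, treated 24 h at 37 C. ONE-Glo luminescence normalized to PTC124 control and DMSO (0%); curves classed by r2, magnitude and activity.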

[9] = S16 Schwann cell PMP22 intronic element beta-lactamase assay (AID 624044; calls by dose curve; further: nearly all actives have a fitted effect of over 15% in size); settings: S16 rat Schwann cells, PMP22 element beta-lactamase FRET, 24 h; ratio activity, negative = inhibition: at 38.3 µM (top of the series)
Method in brief: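 Rat S16 Schwann cells with beta-Lac driven by a PMP22 intronic element, compound-treated 24 h at 37 °C. LiveBLAzer FRET B/G read: 460 nm normalized to potassium clavulanate vs DMSO; 535 nm FRET as viability; concentration-effect curves classified.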

[10] = tested on: 7G8; assay: qHTS profiling for inhibitors of Plasmodium falciparum proliferation (AID 504749); further: nearly all actives have a fitted effect of over 60% in size; further: potency means the concentration at half of the fitted maximal effect; settings: P. falciparum in erythrocytes, SYBR Green DNA, 72 h; series mostly up to 28.7 µM
Method in brief: (§1)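 Readout was DNA-dye fluorescence from lysed cultures, ex 485/em 535 nm. Parasitized red cells had grown 72 h with compound; data scaled between 0.29 uM artemisinin and DMSO wells and corrected using vehicle-only plates.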

[11] = tested on: AA1029; assay: as above; settings: P. falciparum in erythrocytes, SYBR Green DNA, 72 h; series mostly up to 28.7 µM
Method in brief: as §1

[12] = tested on: ATS95; assay: as above; settings: P. falciparum in erythrocytes, SYBR Green DNA, 72 h; series mostly up to 28.7 µM
Method in brief: as §1

[13] = tested on: C2A; assay: as above; settings: P. falciparum in erythrocytes, SYBR Green DNA, 72 h; series mostly up to 28.7 µM
Method in brief: as §1

[14] = tested on: CP252; assay: as above; settings: P. falciparum in erythrocytes, SYBR Green DNA, 72 h; series mostly up to 28.7 µM
Method in brief: as §1

[15] = tested on: CP262; assay: as above; settings: P. falciparum in erythrocytes, SYBR Green DNA, 72 h; series mostly up to 28.7 µM
Method in brief: as §1

[16] = tested on: ECU; assay: as above; settings: P. falciparum in erythrocytes, SYBR Green DNA, 72 h; series mostly up to 28.7 µM
Method in brief: as §1

[17] = tested on: JCK; assay: as above; settings: P. falciparum in erythrocytes, SYBR Green DNA, 72 h; series mostly up to 28.7 µM
Method in brief: as §1

[18] = tested on: PAD; assay: as above; settings: P. falciparum in erythrocytes, SYBR Green DNA, 72 h; series mostly up to 28.7 µM
Method in brief: as §1

[19] = tested on: PC15; assay: as above; settings: P. falciparum in erythrocytes, SYBR Green DNA, 72 h; series mostly up to 28.7 µM
Method in brief: as §1

[20] = tested on: PC49; assay: as above; settings: P. falciparum in erythrocytes, SYBR Green DNA, 72 h; series mostly up to 28.7 µM
Method in brief: as §1

[21] = tested on: SC27B; assay: as above; settings: P. falciparum in erythrocytes, SYBR Green DNA, 72 h; series mostly up to 28.7 µM
Method in brief: as §1

[22] = tested on: TAB113; assay: as above; settings: P. falciparum in erythrocytes, SYBR Green DNA, 72 h; series mostly up to 28.7 µM
Method in brief: as §1

[23] = NFAT Signaling Pathway (AID 444; active means well fitted curve in either direction with a large enough effect, not every such curve was filed as active;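 further: carbachol stimulus at about its EC50 of 1 µM final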); settings: Jurkat NFAT-bla M1, carbachol, beta-lactamase ratio, 5 h; at 17.2 µM (top of the series) unless noted
Method in brief: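 Jurkat cells with NFAT-driven β-lactamase reporter and co-expressed M1 receptor, stimulated with carbachol (final 1 uM, ~EC50), compound titration, 5 h at 37 °C. CCF4 loaded 1 h at RT; 460/530 nm ratio gave %activity and AC50.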

[24] = target: 3',5'-cyclic-AMP phosphodiesterase 4B (Homo sapiens) (UniProt Q07343); assay: qHTS Assay for Inhibitors of PDE-IV (AID 607; active means well fitted activation curve with a large enough effect in the main read-out, with a control signal flat, not every such curve was filed as active)
Method in brief: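 Live HEK293 cells with a modified cyclic nucleotide-gated (CNG) channel report intracellular cAMP via membrane-potential dye fluorescence (ex 535/em 590 nm). Endogenous PDE-IV was targeted. Compounds were tested at up to 22.9 uM final; RO 20-1724 100 uM served as control.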

[25] = target: Guanine nucleotide-binding protein G(i) subunit alpha-1 (Homo sapiens) (UniProt P63096); assay: qHTS Assay for Inhibitors of RGS12 GoLoco Motif Activity (Green Fluorophore) (AID 879);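 further: negative values mean loss of peptide binding seen as reduced polarization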
Method in brief: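 Fluorescence polarization assay: 50 nM Gαi1 with 10 nM FITC-labeled RGS12 GoLoco peptide in 10 mM Tris pH 7.5, 150 mM NaCl, 0.1 mM GDP, 0.05% NP40, 10 min at room temperature with compound.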

[26] = target: Cytochrome P450 3A4 (Homo sapiens) (UniProt P08684); assay: qHTS Assay for Activators of Cytochrome P450 3A4 (AID 885); further: nearly all actives have a fitted effect of over 65% in size
Method in brief: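 Quantitative HTS format: compounds preincubated with 20nM human CYP3A4 and Luciferin-PPXE substrate at KM, reaction started by NADPH regeneration, stopped after 60 min, luciferase luminescence read 20 min later.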

[27] = qHTS Assay for Identification of Small Molecule Agonists for Thrombopoietin (TPO) Signaling Pathway (AID 917)
Method in brief: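 Reporter: GpIIb promoter–luciferase in murine Ba/F3 expressing human TPO receptor. Pre-starved of IL-3 overnight; compounds with 26 pM TPO, 24 hrs, 37 C/5% CO2; luminescence read.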

[28] = target: Pyruvate kinase (Leishmania mexicana) (UniProt Q27686); assay: qHTS Validation Assay for Inhibitors of Leishmania Mexicana Pyruvate Kinase (AID 945)
Method in brief: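 Luminescent ATP detection (PKLight) after a 1 h room-temperature reaction of 0.2 nM LmPYK E451W mutant with 0.5 mM PEP and 0.1 mM ADP at pH 7.2. Activity is normalized to DMSO-only control wells.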

[29] = target: Pyruvate kinase PKM (Homo sapiens) (UniProt P14618); assay: qHTS Assay for Activators of Human Muscle Pyruvate Kinase (AID 954; active means well fitted curve in the direction sought with a large enough effect, not every such curve was filed as active)
Method in brief: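 Enzyme was run at intermediate activity so both inhibitors and activators could be detected. ATP formed from ADP and PEP by 0.1 nM human PKM2 during a 1 h room-temperature incubation was quantified by coupled luciferase luminescence.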

[30] = target: Alpha-galactosidase A (Homo sapiens) (UniProt P06280); assay: Counterscreen for Glucocerebrosidase Inhibitors: qHTS Assay for Human alpha-Galactosidase at pH 4.5 (AID 992)
Method in brief: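 Read-out is 4-methylumbelliferone fluorescence (365 nm excitation, 440 nm emission) after a pH 10 NaOH/glycine stop. Reactions held 2 nM enzyme and 80 uM substrate at pH 4.5 for 20 min at room temperature.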

[31] = target: alpha-glucosidase (Oryza sativa, rice) (UniProt Q653V4); assay: Counterscreen for Glucocerebrosidase Inhibitors: qHTS Assay for Rice alpha-Glucosidase at pH 5.0 (AID 997)
Method in brief: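 Rice alpha-glucosidase (4 nM final) with 400 uM 4-methylumbelliferyl-alpha-D-glucopyranoside in citrate buffer pH 5.0, 20 min at room temperature, stopped at pH 10; fluorescence 365/440 nm, compounds 0.7 nM–77 uM, AC50 from Hill fits.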

[32] = AP1 Signaling Pathway (AID 357; active means well fitted curve in either direction with a large enough effect, not every such curve was filed as active;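 further: ME-180 reporter cells stimulated with EGF at its EC50 level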); settings: ME-180 (cervical carcinoma) AP-1-bla reporter, EGF-induced, beta-lactamase ratio, 5 h; at 17.2 µM (top of the series) unless noted
Method in brief: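 AP-1-bla ME-180 cells, Opti-MEM + 0.5% dialyzed FBS, plated overnight 37 °C. Cpd titration + EC50 EGF, 5 h 37 °C. CCF4 2.5 h RT; ex 405, em 460/530 ratio → %activity, AC50.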

Chain of Glucocorticoid receptor (Homo sapiens) (P04150 whole entry, looked up, the tested form may be a part): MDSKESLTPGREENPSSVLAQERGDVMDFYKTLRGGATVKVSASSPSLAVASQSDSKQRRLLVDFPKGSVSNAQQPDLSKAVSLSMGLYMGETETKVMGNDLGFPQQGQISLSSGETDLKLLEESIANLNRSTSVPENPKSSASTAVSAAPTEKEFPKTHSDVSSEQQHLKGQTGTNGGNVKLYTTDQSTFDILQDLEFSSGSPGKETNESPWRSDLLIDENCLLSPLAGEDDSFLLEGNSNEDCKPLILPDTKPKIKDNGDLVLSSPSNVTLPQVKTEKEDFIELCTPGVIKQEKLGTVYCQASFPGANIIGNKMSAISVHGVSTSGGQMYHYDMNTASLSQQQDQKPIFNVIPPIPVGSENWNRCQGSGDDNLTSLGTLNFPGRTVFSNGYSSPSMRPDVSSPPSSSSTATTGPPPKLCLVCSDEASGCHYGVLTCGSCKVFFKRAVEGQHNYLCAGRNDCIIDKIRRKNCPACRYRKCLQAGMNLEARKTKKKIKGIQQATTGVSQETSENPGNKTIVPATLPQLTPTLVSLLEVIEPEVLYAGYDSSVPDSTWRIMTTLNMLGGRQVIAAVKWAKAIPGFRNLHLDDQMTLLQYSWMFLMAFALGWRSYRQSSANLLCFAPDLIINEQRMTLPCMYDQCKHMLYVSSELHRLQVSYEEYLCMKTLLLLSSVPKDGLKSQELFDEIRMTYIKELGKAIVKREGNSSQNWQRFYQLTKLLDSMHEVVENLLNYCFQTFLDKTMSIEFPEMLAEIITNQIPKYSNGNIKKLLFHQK
Chain of Cytochrome P450 1A2 (Homo sapiens) (P05177 whole entry, looked up): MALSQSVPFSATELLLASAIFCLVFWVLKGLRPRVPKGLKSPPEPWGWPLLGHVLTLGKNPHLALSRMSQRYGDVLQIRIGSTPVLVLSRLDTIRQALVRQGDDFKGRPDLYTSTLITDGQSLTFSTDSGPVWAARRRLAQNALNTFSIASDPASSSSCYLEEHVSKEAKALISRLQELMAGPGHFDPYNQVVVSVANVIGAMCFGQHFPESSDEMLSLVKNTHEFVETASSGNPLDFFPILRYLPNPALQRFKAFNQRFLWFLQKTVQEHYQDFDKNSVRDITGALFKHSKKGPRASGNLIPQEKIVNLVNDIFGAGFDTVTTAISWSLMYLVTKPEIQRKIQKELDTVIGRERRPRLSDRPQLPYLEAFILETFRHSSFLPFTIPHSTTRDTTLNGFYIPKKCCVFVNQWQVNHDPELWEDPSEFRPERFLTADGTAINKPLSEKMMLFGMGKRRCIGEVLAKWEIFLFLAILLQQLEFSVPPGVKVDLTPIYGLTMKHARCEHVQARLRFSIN
Chain of Alpha-galactosidase A (Homo sapiens) (P06280 whole entry, looked up): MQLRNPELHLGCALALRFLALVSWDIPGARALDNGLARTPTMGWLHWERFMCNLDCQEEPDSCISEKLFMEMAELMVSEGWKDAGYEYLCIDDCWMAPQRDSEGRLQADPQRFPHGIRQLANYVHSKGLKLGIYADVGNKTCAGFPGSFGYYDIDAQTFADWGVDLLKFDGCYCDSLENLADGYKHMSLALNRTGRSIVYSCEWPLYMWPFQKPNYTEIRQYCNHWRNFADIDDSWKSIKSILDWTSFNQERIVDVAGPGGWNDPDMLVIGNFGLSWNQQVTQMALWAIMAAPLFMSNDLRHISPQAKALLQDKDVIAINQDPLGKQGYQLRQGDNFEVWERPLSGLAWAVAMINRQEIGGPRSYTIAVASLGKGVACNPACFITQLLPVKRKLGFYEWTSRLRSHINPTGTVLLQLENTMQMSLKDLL
Chain of 3',5'-cyclic-AMP phosphodiesterase 4B (Homo sapiens) (Q07343 whole entry, looked up): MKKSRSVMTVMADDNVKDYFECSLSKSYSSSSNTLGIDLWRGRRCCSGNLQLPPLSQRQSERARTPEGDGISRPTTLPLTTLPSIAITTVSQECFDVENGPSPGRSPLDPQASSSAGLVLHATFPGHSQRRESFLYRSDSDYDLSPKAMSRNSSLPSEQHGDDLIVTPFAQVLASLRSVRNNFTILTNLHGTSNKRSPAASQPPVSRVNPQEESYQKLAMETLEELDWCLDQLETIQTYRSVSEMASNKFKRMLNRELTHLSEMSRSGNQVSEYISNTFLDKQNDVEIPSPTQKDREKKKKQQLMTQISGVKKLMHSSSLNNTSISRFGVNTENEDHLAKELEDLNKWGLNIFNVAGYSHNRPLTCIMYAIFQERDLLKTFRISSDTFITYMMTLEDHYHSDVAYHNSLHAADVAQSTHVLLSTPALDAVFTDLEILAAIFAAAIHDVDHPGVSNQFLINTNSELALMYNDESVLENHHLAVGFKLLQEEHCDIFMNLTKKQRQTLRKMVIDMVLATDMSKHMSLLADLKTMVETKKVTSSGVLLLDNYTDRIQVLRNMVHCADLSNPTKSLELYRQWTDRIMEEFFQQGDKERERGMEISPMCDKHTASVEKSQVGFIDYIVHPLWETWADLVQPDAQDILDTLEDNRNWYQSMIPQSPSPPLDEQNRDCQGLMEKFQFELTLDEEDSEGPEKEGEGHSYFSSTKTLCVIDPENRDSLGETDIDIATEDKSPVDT
Chain of DNA dC->dU-editing enzyme APOBEC-3G (Homo sapiens) (Q9HC16 whole entry, looked up): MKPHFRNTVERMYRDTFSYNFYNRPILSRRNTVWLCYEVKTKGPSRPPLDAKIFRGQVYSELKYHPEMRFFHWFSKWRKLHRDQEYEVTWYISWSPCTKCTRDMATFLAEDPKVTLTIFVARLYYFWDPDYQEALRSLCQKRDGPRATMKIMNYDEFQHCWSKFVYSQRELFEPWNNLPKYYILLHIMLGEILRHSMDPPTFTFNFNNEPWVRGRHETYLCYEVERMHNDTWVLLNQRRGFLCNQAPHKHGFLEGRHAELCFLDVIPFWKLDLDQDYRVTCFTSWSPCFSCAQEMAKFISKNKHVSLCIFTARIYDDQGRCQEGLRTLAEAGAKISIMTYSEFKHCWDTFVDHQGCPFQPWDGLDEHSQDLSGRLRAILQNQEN
Chain of Luciferin 4-monooxygenase (Photinus pyralis) (P08659 whole entry, looked up): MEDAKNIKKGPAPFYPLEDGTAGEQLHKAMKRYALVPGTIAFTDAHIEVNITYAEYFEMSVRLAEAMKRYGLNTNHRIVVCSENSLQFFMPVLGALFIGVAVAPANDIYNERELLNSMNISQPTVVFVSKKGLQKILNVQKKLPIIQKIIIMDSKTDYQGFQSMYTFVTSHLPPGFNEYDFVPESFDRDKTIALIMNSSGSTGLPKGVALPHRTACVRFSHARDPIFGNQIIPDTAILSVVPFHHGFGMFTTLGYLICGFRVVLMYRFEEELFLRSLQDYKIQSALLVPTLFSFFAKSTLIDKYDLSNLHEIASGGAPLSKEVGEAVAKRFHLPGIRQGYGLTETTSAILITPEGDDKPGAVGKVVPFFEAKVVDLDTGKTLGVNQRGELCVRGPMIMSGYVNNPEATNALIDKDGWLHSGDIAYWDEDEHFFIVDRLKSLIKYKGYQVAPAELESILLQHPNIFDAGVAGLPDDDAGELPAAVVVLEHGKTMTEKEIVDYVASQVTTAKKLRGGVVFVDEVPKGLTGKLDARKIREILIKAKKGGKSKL
Chain of Guanine nucleotide-binding protein G(i) subunit alpha-1 (Homo sapiens) (P63096 whole entry, looked up): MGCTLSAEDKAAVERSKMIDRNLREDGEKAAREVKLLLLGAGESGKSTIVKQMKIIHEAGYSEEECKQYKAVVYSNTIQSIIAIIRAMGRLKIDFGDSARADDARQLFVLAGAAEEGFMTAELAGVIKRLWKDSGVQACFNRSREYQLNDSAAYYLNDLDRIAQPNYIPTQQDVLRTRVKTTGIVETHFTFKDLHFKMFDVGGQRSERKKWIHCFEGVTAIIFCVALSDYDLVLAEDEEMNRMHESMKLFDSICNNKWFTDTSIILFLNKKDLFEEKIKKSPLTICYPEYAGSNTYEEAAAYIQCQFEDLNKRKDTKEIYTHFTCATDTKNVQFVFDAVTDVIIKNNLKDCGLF
Chain of ATP-dependent 6-phosphofructokinase (Trypanosoma brucei brucei) (O15648 whole entry, looked up): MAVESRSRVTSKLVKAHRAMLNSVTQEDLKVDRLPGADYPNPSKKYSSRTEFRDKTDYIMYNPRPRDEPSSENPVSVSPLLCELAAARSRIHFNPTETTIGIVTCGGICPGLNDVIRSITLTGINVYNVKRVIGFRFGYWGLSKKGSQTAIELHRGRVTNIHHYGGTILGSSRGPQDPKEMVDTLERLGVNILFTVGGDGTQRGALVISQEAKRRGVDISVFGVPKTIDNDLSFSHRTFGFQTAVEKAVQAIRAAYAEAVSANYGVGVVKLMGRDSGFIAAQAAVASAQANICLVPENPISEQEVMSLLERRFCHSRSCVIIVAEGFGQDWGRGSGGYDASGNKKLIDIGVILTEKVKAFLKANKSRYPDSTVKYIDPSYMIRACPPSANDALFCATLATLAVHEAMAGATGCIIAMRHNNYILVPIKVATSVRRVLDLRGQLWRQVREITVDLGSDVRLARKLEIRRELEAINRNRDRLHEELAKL
Chain of Pyruvate kinase PKM (Homo sapiens) (P14618 whole entry, looked up): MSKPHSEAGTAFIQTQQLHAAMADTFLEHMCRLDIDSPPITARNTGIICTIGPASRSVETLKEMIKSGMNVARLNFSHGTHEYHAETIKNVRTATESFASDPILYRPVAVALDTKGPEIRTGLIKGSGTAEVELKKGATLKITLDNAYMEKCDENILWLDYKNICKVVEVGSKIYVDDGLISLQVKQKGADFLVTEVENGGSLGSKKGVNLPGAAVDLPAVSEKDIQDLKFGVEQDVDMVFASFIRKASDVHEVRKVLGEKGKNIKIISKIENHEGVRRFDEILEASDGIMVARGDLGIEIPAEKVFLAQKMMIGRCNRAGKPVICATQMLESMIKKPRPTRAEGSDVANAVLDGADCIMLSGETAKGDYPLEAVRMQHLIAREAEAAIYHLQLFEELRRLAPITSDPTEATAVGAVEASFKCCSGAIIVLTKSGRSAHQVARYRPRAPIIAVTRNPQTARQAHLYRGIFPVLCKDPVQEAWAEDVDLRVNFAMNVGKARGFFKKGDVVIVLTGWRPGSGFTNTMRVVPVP

**Q.** What does the source list for `CNc1cc(OC)c(C(=O)N[C@@H]2CCN(Cc3ccccc3)[C@H]2C)cc1Cl`?
**A.** Potency [1]: 31.6 µM (active); Potency [2]: > 46 µM; Potency [3]: > 46 µM; Potency [4]: inactive; Potency [5]: inactive; outcome [6]: inactive; Potency [7]: inactive; Potency [8]: inactive; Potency [9]: inactive; Potency [10]: 6.31 µM (active); Potency [11]: 14.1 µM (active); Potency [12]: inactive; Potency [13]: inactive; Potency [14]: inactive; Potency [15]: inactive; Potency [16]: inactive; Potency [17]: inactive; Potency [18]: inactive; Potency [19]: inactive; Potency [20]: inactive; Potency [21]: inactive; Potency [22]: inactive

**Q.** For `CCCCC#Cc1nc(N)c2ncn([C@@H]3O[C@@H](C(=O)NCC)[C@H](O)[C@@H]3O)c2n1`, which Potency [1] is on record?
**A.** inactive

**Q.** What about the activity change, negative = inhibition [23] of the same compound?
**A.** 15.6% [at 38 µM]

**Q.** And the Potency [2]?
**A.** > 46 µM

**Q.** What about the Potency [3] of the same compound?
**A.** > 46 µM

**Q.** And the Potency [4]?
**A.** inactive

**Q.** What about the Potency [24] of the same compound?
**A.** inactive

**Q.** What about the outcome [25] of the same compound?
**A.** inactive

**Q.** What about the Potency [26] of the same compound?
**A.** inactive

**Q.** What about the Potency [27] of the same compound?
**A.** inactive

**Q.** What about the Potency [28] of the same compound?
**A.** inactive

**Q.** And the outcome [29]?
**A.** inactive

**Q.** What about the outcome [30] of the same compound?
**A.** inactive

**Q.** What about the outcome [31] of the same compound?
**A.** inactive

**Q.** What does the source list for `Clc1ccc(-c2nnc3sc(Cc4cccs4)nn23)cc1`?
**A.** activity change, negative = inhibition [32]: 2.06%; Potency [2]: > 20.6 µM
